This is part of a sample that, as a whole, favours compounds with a hit. Of some 83,000 tested, about 20% had one in any assay.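 Cell lines were cultured in 96-well plates, exposed to a single compound concentration, and assessed for percent growth 48 hours later.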 A number with no mark means an inactive call. Calls of active or inactive are those of the source. How the source made its calls: active means growth percent below 10; inactive means the rest.
Legend:
Test in all cases: NCI-60 one-dose screen, 48 h (100 = growth as untreated, 0 = no growth, -100 = all killed)
Details in all cases: 10 µM unless noted
[1] = test system: SK-MEL-2 melanoma
[2] = test system: EKVX NSCLC
[3] = test system: SN12C renal
[4] = test system: UO-31 renal
[5] = test system: TK-10 renal
[6] = test system: ACHN renal
[7] = test system: CAKI-1 renal
[8] = test system: A498 renal
[9] = test system: CCRF-CEM leukemia
[10] = test system: MOLT-4 leukemia
[11] = test system: SR leukemia
[12] = test system: RPMI-8226 leukemia
[13] = test system: OVCAR-8 ovarian
[14] = test system: OVCAR-5 ovarian
[15] = test system: OVCAR-4 ovarian
[16] = test system: SK-OV-3 ovarian
[17] = test system: IGROV1 ovarian
[18] = test system: OVCAR-3 ovarian
[19] = test system: HS 578T breast
[20] = test system: NCI/ADR-RES ovarian

Structure (SMILES)	growth [1]	growth [2]	growth [3]	growth [4]	growth [5]	growth [6]	growth [7]	growth [8] [%]	growth [9]	growth [10]	growth [11]	growth [12]	growth [13]	growth [14]	growth [15]	growth [16]	growth [17]	growth [18]	growth [19]	growth [20]
O=C(Nc1cccc(-n2cnc3cc(-c4ccc(O)cc4)ccc32)c1)C1CC1	58.4%	44.4%	24.9%	23.4%	67.4%	15.4%	26.2%	78.2	25.6%	12.7%	21.6%	25.5%	17.9%	41.2%	49.6%	35.5%	28.2%	-2.16% (active)	9.4% (active)	24.8%
CCCCSc1nc(Nc2ccc(S(N)(=O)=O)cc2)c(C#N)c(-c2cc(OC)c(OC)c(OC)c2)n1	87.7%	55.2%	23.1%	12.1%	82.2%	12.2%	34.9%	88.1	22.1%	-29.9% (active)	8.85% (active)	10.7%	31.5%	53.7%	40.2%	105%	46.8%	49.8%	67.8%	32.5%
CC1(c2cc3cc(Br)ccc3oc2=O)NC(=O)c2c(/C=C/C(=O)OC3CC4CCC3(C)C4(C)C)cccc2N1 (stereo not given)	92.7%	62.1%	75.5%	59.8%	104%	76.6%	78.2%	142	82.2%	47%	66.8%	35.8%	89%	92.6%	75.4%	86.4%	92.6%	83.1%	95.8%	74%
S=C(Nc1ccccc1)Nc1ccc(OCc2nc3ccccc3[nH]2)cc1	24.6%	46.3%	47.1%	30.4%	72.3%	24.6%	18.9%	72.1	28.9%	19.8%	32.5%	39.2%	35.8%	66.3%	38.9%	86.6%	56.3%	29%	50.6%	43%
COc1ccc(-c2nc3cc(C)ccc3n2CC(=O)N=Nc2c(O)[nH]c3ccc(OC)cc23)cc1	-14% (active)	-25.5% (active)	-95.1% (active)	-29.4% (active)	-3.46% (active)	-73.9% (active)	-51.3% (active)	52.3	38.5%	-46.2% (active)	-21.1% (active)	-14.7% (active)	-68.8% (active)	-48.2% (active)	-58.1% (active)	-17.7% (active)	-17.3% (active)	-71.8% (active)	-23.4% (active)	-56.1% (active)
Cc1ccc(S(=O)(=O)c2nc(S(=O)(=O)c3ccc(C)cc3)c(N3CCC(O)CC3)s2)cc1	66.6%	63.1%	74%	73.7%	129%	97.8%	69.2%	86.1	23.8%	38%	15.7%	53.4%	75.3%	104%	65%	97.6%	75.6%	72.9%	59.3%	74.5%
CC(=O)/C=C/c1cccc2c1C(=O)NC(C)(c1cc3cc(Br)ccc3oc1=O)N2 (stereo not given)	-0.79% (active)	34.3%	12.7%	22%	58.6%	22.7%	21.3%	104	0.825% (active)	-6.34% (active)	-0.625% (active)	2.71% (active)	24.9%	30.8%	27.2%	52.6%	25.3%	28.1%	46.6%	32.9%

From PubChem BioAssay (NCI)
